# Assay outcomes (PubChem BioAssay)
# This is a sample that favours compounds with a hit; in the whole collection about 2.8% have one here.
# GASC-1 inh: inhibitors of GASC-1 histone demethylase, primary screen, biochemical, fluorescence, DELFIA europium; Lysine-specific demethylase 4C (Homo sapiens), Q9H3R0; GST-JMJD2C(1-420) H3K9me3 demethylation; inhibition, % at 2.35 µM; hit rate 0.069% among 330,000;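 active means more than half of a compound's replicate wells show inhibition beyond 50%, single wells judged on their own value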;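 further: signal counts dimethyl H3K9 product captured on neutravidin plate; 0% = median of DMSO wells and 100% = 0.3 times that DMSO median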
# KLK7 zymogen act: proKLK7 zymogen activators, primary screen, biochemical, fluorescence intensity; Kallikrein-7 (Homo sapiens), P49862; purified proKLK7, EDANS-DABCYL substrate fluorescence; 100% is mature enzyme control, 0% vehicle; activation, % at 7 µM; hit rate 0.9% among 370,000;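 active means activation above the mean of all tested compounds plus 3 SD, computed per campaign excluding outliers beyond control limits, cut at about 13% in these data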
# NR1D1 modulator: modulators of Rev-erb alpha DNA binding, primary screen, biochemical, FITC-DNA, fluorescence polarization, uHTS; Nuclear receptor subfamily 1 group D member 1 (Homo sapiens), P20393; AID 1259318, 2017; activity, % at 10 µM; hit rate 0.79% among 370,000; Rev-erbα–FITC-DNA binding, 90 min;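 active means activity above about 14%, limit read from the data; passing the limit was not always enough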;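 further: 0% = DMSO wells with 35 nM protein and 100% = DMSO wells with 750 nM protein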
# Target sequence (P20393 whole entry, looked up): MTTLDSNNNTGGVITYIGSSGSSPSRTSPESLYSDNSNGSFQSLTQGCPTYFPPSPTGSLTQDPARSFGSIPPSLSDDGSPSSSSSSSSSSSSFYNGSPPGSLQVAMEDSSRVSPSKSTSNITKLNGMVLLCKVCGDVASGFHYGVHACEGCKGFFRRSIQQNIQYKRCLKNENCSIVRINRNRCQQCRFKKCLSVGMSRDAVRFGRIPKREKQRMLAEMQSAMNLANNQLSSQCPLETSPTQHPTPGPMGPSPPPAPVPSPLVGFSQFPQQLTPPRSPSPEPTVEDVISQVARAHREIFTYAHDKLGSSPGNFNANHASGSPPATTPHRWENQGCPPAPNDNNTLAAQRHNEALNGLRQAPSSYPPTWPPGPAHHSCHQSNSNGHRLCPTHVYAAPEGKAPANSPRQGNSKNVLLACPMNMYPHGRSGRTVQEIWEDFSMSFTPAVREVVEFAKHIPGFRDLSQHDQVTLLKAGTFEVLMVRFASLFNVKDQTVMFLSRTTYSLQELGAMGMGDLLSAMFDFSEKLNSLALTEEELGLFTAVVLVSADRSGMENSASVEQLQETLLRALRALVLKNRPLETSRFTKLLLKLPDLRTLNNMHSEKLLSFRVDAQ
# PP1 counter: PP1-alpha phosphatase inhibitors, primary screen, counter-screen for PP5 inhibitor project, biochemical, fluorescence, OMFP substrate, single point; Serine/threonine-protein phosphatase PP1-alpha catalytic subunit (Homo sapiens), P62136; purified PP1alpha; inhibition, % at 6.7 µM; hit rate 0.9% among 320,000; AID 2235, 2010;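 active means inhibition above the mean inhibition of all tested compounds plus 3 SD, computed separately for each screening campaign, cut at about 15% in these data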
# PP5 primary: PP5 phosphatase inhibitors, primary screen, biochemical, fluorescence. hit rate 0.18% among 320,000. Serine/threonine-protein phosphatase 5 (Homo sapiens), P53041. inhibition, % at 6.7 µM. AID 1987, 2009. purified PP5c, OMFP substrate fluorescence;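 active means inhibition above the campaign's mean inhibition across all tested compounds plus 3 SD, cut at about 9.5% in these data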;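 further: 0% = DMSO only and 100% = 100 µM cantharidin control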
# PG9 Ab binder: binders of HIV-1 gp120 antibody PG9, primary screen, biochemical, TR-FRET; HIV-1 gp120 / PG9 antibody interaction; TR-FRET gp120-PG9 antibody binding; inhibition, % at 6.7 µM; hit rate 0.43% among 360,000; AID 624416, 2012; in the data active means inhibition above about 8.5%
# PP1 inh confirm: PP1 phosphatase inhibitors, confirmation, biochemical, fluorescence, OMFP substrate, triplicate; shares compounds with PP1 counter; inhibition, % at 6.7 µM; purified PP1alpha; hit rate 52% among 1,900; AID 2358, 2010;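 active means mean PP1 inhibition above a set limit taken from the earlier primary screen, cut at about 15% in these data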
# PP5 counter: PP5 phosphatase inhibition by PP1 hits, confirmation, counter-screen for PP1 inhibitor project, biochemical, fluorescence, triplicate; hit rate 4% among 1,900; purified PP5c, OMFP fluorescence; shares compounds with PP1 counter; inhibition, % at 6.7 µM;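 active means mean PP5 inhibition over triplicate wells above about 9.5% taken from the earlier PP1 screen, limit read from the data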
# The depositor's hits bear a star; · = no result shown.
SMILES,GASC-1 inh,KLK7 zymogen act,NR1D1 modulator,PP1 counter,PP5 primary,PG9 Ab binder,PP1 inh confirm,PP5 counter
CCCCCOc1ccc(NC(=O)C(=O)NCCCn2ccnc2)cc1,1.7,1.1,-0.3,44.4*,3.3,-0.7,3.9,-3.1
Cc1sc2nc(COC(=O)CNC(=O)c3cc(F)ccc3F)[nH]c(=O)c2c1C,·,-0.7,-8.1,·,·,·,·,·
Cc1cc(/C=N/n2cnnc2)c(C)n1-c1ccc(OCc2ccc(Cl)cc2Cl)cc1,-6.3,·,·,26.6*,2.0,·,42.3*,0.4
COC(=O)CC1=C(C(=O)OC)C(c2cc(OC)c(OC)cc2OC)C(C#N)=C(N)O1 (stereo not drawn),1.3,3.1,-3.3,2.9,5.9,-4.1,·,·
Cc1c(NC(=O)c2cccc(-c3cc4ccccc4oc3=O)c2)cccc1-c1nc2ncccc2o1,-4.6,-1.3,18.2,23.4*,1.0,3.1,30.8*,0.4
CC(=O)N1CCc2cc(S(=O)(=O)NC3CCN(C(=O)C(C)(C)C)CC3)ccc21,·,-0.3,-4.3,·,·,·,·,·
O=c1cc(-c2cc3ccccc3o2)c2cc(O)ccc2o1,-5.8,·,·,3.2,0.8,·,·,·
CC1CN(c2ccnc3cc(Cl)ccc23)CCN1C(=O)c1ccc(Cl)cc1 (stereo not drawn),·,·,1.3,·,·,·,·,·
COc1cccc(OC)c1C1=CC(=O)C[C@H](c2ccc3c(c2)OCO3)C1,13.8,0.5,1.7,-4.4,0.4,0.1,·,·
CCOC(=O)c1[nH]nc(C(=O)c2ccc(Br)cc2)c1O,-25.2,0.3,-3.9,31.1*,-0.1,0.3,30.4*,-2.7
Cc1cc(N2C(=O)C(O)=C(C(=O)c3cc4ccccc4o3)C2c2ccc(OC(C)C)cc2)no1 (stereo not drawn),6.9,-1.3,0.1,22.6*,0.2,6.6,33.5*,-1.6
COc1cnc(-c2ccccn2)nc1Oc1cccc(Cl)c1,-1.2,-0.3,-1.5,52.6*,5.7,0.2,46.2*,-1.2
CC(C)CNc1cccc2c1S(=O)(=O)N[C@@H](C)CO2,·,0.1,1.4,·,·,-0.9,·,·
COC(=O)C1CN(Cc2cn(Cc3ccc(F)cc3)nn2)CCS(=O)(=O)N1Cc1ccccc1 (stereo not drawn),·,0.1,-6.8,·,·,·,·,·
CCCCn1c(SCC(=O)NC(C)CC)nc2ccc(N3CCOCC3)cc2c1=O (stereo not drawn),0.4,1.9,2.4,-2.1,1.8,1.4,·,·
CCc1ccc2[nH]cc(S(=O)(=O)c3ccc(C)c(C)c3)c(=O)c2c1,-7.8,-4.2,2.5,-0.7,0.4,0.9,·,·
Cn1cccc1C(=O)N1CCN(S(=O)(=O)c2ccccc2)CC1,-2.8,-0.8,-6.2,50.3*,0.2,-2.3,-1.9,-0.2
CSc1ccc(C2C(C(=O)c3ccco3)=C(O)C(=O)N2c2nnc(SC)s2)cc1 (stereo not drawn),-4.0,0.8,4.5,20.0*,-1.3,1.9,15.8*,-4.7
O=C(Cc1cccc2ccccc12)N/N=C/c1ccc2cccc(O)c2n1,-5.6,0.0,-8.4,24.6*,1.7,1.0,21.0*,0.4
Cc1ccc(C)c(S(=O)(=O)N2CCC(c3nc4c(nnn4Cc4ccc(F)cc4)c(=O)[nH]3)CC2)c1,-9.9,0.4,-2.5,18.2*,4.0,2.2,6.6,1.0
CCNC(=S)N/N=C/c1cccs1,7.2,-0.1,3.4,37.5*,-1.6,-1.6,-3.1,-4.7
COc1cccc(/C=N/Nc2nc(Nc3ccccc3)nc(-n3nc(C)cc3C)n2)c1O,-3.9,-4.8,5.8,35.5*,11.5*,-0.7,36.1*,3.4
O=C1N/C(=C/c2ccc(N3CCCC3)cc2)C(=O)N1c1ccccc1,2.0,0.0,7.3,22.7*,4.1,-4.8,11.4,-2.8
COC(=O)C1=C(C)N(Cc2ccccc2C(F)(F)F)C(=NCc2ccc3c(c2)OCO3)NC1c1ccccc1C(F)(F)F (stereo not drawn),·,0.2,3.8,·,·,0.6,·,·
Cc1nc2ccc(NC(=O)CCS(=O)(=O)c3ccc(Cl)cc3)cc2s1,2.8,0.6,2.7,0.1,0.7,-1.4,·,·
SMILES,GASC-1 inh,KLK7 zymogen act,NR1D1 modulator,PP1 counter,PP5 primary,PG9 Ab binder,PP1 inh confirm,PP5 counter
CC(=O)C1=C(C)N(Cc2ccc(F)cc2)C(=S)NC1c1ccccc1 (stereo not drawn),·,-0.2,2.9,·,·,-3.1,·,·
COc1ccc(Nc2nccc(-c3ccc(C#N)cc3)n2)cc1,5.8,0.2,-1.4,20.1*,-5.8,-0.2,5.9,-3.0
COc1ccc2nc(NC(=O)c3cccc(-c4cc5ccccc5oc4=O)c3)sc2c1,4.2,0.5,-11.3,23.4*,-0.7,4.9,25.8*,-2.8
O=c1c(O)cccc2cc(O)c(O)c(O)c12,87.1*,9.5,-37.3,20.9*,2.3,-14.3,14.1,-3.0
COc1ccccc1-c1nnc(NC(=O)c2ccc(S(=O)(=O)N(C)Cc3ccccc3)cc2)o1,·,·,·,21.0*,3.1,·,30.8*,-0.9
CCN(CC)C(=O)O[C@H]1CC[C@@]23CCCN2C(=O)CCC[C@H]3[C@H]1C,·,·,2.9,·,·,·,·,·
COc1ccc(S(=O)(=O)N2CCOCC2)cc1NC(=O)c1cc2c(s1)CCCC2,9.0,-0.1,-10.7,0.1,1.5,-0.7,·,·
CCCCCOc1ccc(C2C(C(=O)c3ccc(C)o3)=C(O)C(=O)N2c2cc(C)on2)cc1 (stereo not drawn),-13.0,1.1,-4.7,24.3*,0.9,5.9,31.9*,-0.2
COc1cnc(-c2ccccn2)nc1Oc1c(C)cccc1C,-10.8,-0.1,7.5,18.8*,1.1,-1.2,25.2*,-1.7
Cc1ccc(S(=O)(=O)Oc2ccc(C3C4=C(CCCC4=O)N(CCC(=O)O)C4=C3C(=O)CCC4)cc2Cl)cc1,16.0,6.5,-0.7,-2.6,1.3,1.4,·,·
